# Measurements as given in PubChem BioAssay (NCATS).
# Values joined by “and” are separate entries in the source; they are usually repeats but may differ in a detail not shown here. Equal entries are not always repeated. Inconclusive results are not listed. A call without a number means that no potency is given here. Active and inactive are the calls of the source. Unless noted, the call rests on the fitted dose curve; in most records, active means well fitted curve in the direction sought with a large enough effect; inconclusive means small, poorly fitted or top-dose-only effect, or another doubt; inactive means no such curve, though single readings can be large; an effect the other way counts as inactive or inconclusive.
# What was measured:
# [1] = AP1 Signaling Pathway (AID 357; active means well fitted curve in either direction with a large enough effect, not every such curve was filed as active;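 further: ME-180 reporter cells stimulated with EGF at its EC50 level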); conditions: ME-180 AP-1-bla reporter, EGF-induced, beta-lactamase ratio, 5 h
# Method in brief: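 Beta-lactamase reporter under AP-1 response element, ME-180 background. Stimulus: EC50 EGF. Compound exposure 5 h, 37 °C. Detection: CCF4, 2.5 h RT, 460/530 nm. Values: AC50 from titration.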
# [2] = Stat Signaling Pathway (AID 446; active means well fitted curve in either direction with a large enough effect, not every such curve was filed as active;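 further: ME-180 cervical cancer cells given 40 pM IL-6 alongside compound; SIE-controlled beta-lactamase reporter measured as 460/530 nm FRET emission ratio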); conditions: ME-180 (cervical carcinoma) SIE beta-lactamase reporter, IL-6 stimulated, 5 h
# Method in brief: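 FRET read-out (405 nm excitation, 460/530 nm emission) of a beta-lactamase reporter under a STAT-inducible element in ME-180 cervical carcinoma cells. Cells with compound receive 40 pM IL-6 for 5 h. Values are normalised to AC90 stimulation and AC90 JAK-inhibitor controls.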
# [3] = molecular target: Glucocorticoid receptor (Homo sapiens) (UniProt P04150); assay: GR-GFP Redistribution (AID 450;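 active means compounds whose dose series gives a full or clear partial fitted curve of increased nuclear translocation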; further: potency means the concentration at half of the fitted maximal effect); conditions: U2OS GR-GFP nuclear translocation, laser cytometry, 2 h
# Sequence of Glucocorticoid receptor (Homo sapiens) (P04150 whole entry, looked up, the tested form may be a part): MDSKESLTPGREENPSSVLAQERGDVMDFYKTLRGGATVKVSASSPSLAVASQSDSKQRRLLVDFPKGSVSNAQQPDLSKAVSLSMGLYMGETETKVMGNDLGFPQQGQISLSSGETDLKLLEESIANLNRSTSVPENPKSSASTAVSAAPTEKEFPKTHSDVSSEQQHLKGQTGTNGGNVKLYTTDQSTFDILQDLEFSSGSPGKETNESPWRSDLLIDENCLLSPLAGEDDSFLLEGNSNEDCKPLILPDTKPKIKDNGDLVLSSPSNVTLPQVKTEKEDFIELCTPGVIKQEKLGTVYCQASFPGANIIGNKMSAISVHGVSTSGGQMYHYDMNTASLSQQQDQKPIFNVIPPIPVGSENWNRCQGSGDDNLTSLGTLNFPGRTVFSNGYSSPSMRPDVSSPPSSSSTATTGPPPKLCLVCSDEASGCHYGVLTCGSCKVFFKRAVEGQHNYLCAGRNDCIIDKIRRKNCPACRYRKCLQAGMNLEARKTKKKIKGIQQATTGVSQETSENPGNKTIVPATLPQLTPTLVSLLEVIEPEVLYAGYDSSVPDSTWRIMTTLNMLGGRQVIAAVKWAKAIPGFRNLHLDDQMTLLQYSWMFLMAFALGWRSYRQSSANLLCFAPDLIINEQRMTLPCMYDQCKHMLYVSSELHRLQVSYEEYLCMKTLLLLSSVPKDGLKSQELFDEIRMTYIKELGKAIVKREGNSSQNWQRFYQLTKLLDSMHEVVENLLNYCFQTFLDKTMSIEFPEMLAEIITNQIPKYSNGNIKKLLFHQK
# [4] = molecular target: Glucocorticoid receptor (Homo sapiens) (UniProt P04150); assay: GR-EFC Redistribution (AID 451; calls by dose curve; further: potency means the concentration at half of the fitted maximal effect); conditions: CHO-K1 GR-EFC translocation, beta-gal luminescence, 2 h
# Method in brief: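 Translocation of GR-ED fusion to nuclear EA restores b-gal, read by luminescence after 1 h room-temperature detection. Engineered CHO-K1 biosensor cells, 1,000/well, exposed 2 h at 37 C to titrations up to 46 uM final.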
# [5] = molecular target: Mitogen-activated protein kinase 10 (Mus musculus) (UniProt Q61831); assay: JNK3 AlphaScreen Assay (AID 530; active means well fitted curve in either direction with a large enough effect, not every such curve was filed as active;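 further: kinase came from lysate of stimulated human HepG2 cells; signal reports phosphorylation of biotinylated GST-cJun 1-79 at Ser73 with 10 µM ATP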); conditions: JNK3 lysate, c-Jun phosphorylation; series mostly up to 57.1 µM
# Method in brief: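 Kinase buffer: 20 mM Tris-HCl pH 7.6, 10 mM MgCl2, 1 mM DTT, 0.1 mM Na3VO4, 0.01% Tween-20; ATP 10 uM. Substrate biotin-GST-cJun(1-79), enzyme from activated HepG2 lysates. Detection by Ser73 phospho-antibody AlphaScreen.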
# [6] = molecular target: 3',5'-cyclic-AMP phosphodiesterase 4B (Homo sapiens) (UniProt Q07343); assay: qHTS Assay for Inhibitors of PDE-IV (AID 607; active means well fitted activation curve with a large enough effect in the main read-out, with a control signal flat, not every such curve was filed as active); conditions: HEK293 ACTOne CNG channel cells, membrane potential fluorescence; series mostly up to 22.9 µM
# Sequence of 3',5'-cyclic-AMP phosphodiesterase 4B (Homo sapiens) (Q07343 whole entry, looked up): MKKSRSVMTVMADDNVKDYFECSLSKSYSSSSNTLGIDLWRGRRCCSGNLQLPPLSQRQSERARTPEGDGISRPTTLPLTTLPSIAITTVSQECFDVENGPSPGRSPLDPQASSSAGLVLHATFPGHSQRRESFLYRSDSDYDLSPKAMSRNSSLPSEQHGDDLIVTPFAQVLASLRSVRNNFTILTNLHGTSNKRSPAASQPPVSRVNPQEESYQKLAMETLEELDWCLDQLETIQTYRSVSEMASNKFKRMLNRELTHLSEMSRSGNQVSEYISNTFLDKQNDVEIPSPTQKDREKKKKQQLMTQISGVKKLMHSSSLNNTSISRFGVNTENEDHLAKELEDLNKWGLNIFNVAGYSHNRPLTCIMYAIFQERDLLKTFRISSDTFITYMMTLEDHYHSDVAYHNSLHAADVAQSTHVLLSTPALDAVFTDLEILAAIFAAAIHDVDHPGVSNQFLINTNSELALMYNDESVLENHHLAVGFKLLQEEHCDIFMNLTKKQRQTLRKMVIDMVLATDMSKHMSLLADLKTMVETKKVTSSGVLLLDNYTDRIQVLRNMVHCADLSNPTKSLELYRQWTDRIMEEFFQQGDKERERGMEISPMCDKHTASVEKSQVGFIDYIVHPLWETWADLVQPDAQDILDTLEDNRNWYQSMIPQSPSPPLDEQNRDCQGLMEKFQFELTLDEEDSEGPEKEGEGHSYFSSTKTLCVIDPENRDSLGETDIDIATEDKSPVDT
# Method in brief: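 Cell-based read-out of cAMP via a modified cyclic nucleotide-gated channel and membrane potential dye (535/590 nm) in HEK293 cells expressing PDE4 endogenously. Compounds tested up to 22.9 uM final; 100 uM RO 20-1724 reference.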
# [7] = molecular target: Guanine nucleotide-binding protein G(i) subunit alpha-1 (Homo sapiens) (UniProt P63096); assay: qHTS Assay for Inhibitors of RGS12 GoLoco Motif Activity (Green Fluorophore) (AID 879); conditions: Galphai1/FITC-RGS12 GoLoco peptide, fluorescence polarization; series mostly up to 57.1 µM;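 further: negative values mean loss of peptide binding seen as reduced polarization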
# Sequence of Guanine nucleotide-binding protein G(i) subunit alpha-1 (Homo sapiens) (P63096 whole entry, looked up): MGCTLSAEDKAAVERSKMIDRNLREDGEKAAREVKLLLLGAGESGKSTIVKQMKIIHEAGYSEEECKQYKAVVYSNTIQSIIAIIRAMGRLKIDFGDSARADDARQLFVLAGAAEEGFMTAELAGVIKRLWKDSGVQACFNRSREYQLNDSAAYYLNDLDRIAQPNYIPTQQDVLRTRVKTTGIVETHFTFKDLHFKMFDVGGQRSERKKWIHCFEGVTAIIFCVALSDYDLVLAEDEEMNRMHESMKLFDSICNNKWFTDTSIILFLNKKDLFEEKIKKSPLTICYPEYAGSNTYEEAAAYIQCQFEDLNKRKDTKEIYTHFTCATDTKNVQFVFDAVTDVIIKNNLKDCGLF
# Method in brief: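 A drop in FITC polarization marked displacement of the FITC-tagged RGS12 GoLoco peptide (10 nM) from Gαi1 (50 nM). Compounds were incubated 10 min at room temperature in Tris pH 7.5 buffer containing 150 mM NaCl, 0.1 mM GDP and 0.05% NP40; unlabeled peptide titration served as control.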
# [8] = Confirmation and Secondary Assay for Modulators of Hemoglobin Beta Chain Splicing at IVS2 654 locus (AID 910); conditions: HeLa EGFP-654 splicing reporter, GFP fluorescence, 48 h; series mostly up to 46.1 µM;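 further: HeLa cells stably carrying EGFP split by mutant beta-globin IVS2-654 intron; per-well total GFP intensity by laser scanning cytometry after 2-day treatment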
# Method in brief: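 Readout: per-well total peak green fluorescence (488 nm ex, 500–520 nm em) from objects 5–250 µm, reflecting correct splicing of an EGFP-654 reporter. Compounds were applied for 2 days at 37 °C to overnight-plated HeLa EGFP-654 cells; controls were DMSO and 500 nM IVS2-654 PNA.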
# [9] = qHTS Assay for Identification of Small Molecule Agonists for Thrombopoietin (TPO) Signaling Pathway (AID 917); conditions: TPO signaling pathway reporter cells, agonist qHTS, stimulated with TPO at its EC50; series mostly up to 38.5 µM
# Method in brief: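 Human TPO receptor–transfected Ba/F3 cells (murine, IL-3-dependent) in IL-3-deficient medium; compounds plus TPO at EC50, 26 pM final; 24 hrs, 37 C; GpIIb-luciferase luminescence after 10 min RT detection.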
# [10] = Confirmation and Secondary Assay for Modulators of Hemoglobin Beta Chain Splicing at IVS2 705 locus (AID 930); conditions: HeLa EGFP-705 splicing reporter, GFP fluorescence, 48 h; series mostly up to 46.1 µM;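 further: HeLa cells stably expressing the EGFP-705 splicing reporter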
# Method in brief: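 Restored EGFP fluorescence after 2-day compound exposure reports splicing correction in IVS2-705 EGFP reporter HeLa cells; positive control was 500 nM splice-blocking PNA oligo. Signal measured as well total peak GFP intensity (488 nm excitation).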
# [11] = molecular target: Pyruvate kinase (Leishmania mexicana) (UniProt Q27686); assay: qHTS Validation Assay for Inhibitors of Leishmania Mexicana Pyruvate Kinase (AID 945); conditions: purified L. mexicana pyruvate kinase, enzyme activity, E451W mutant enzyme; series mostly up to 57.5 µM
# Sequence of Pyruvate kinase (Leishmania mexicana) (Q27686 2-499 E452W): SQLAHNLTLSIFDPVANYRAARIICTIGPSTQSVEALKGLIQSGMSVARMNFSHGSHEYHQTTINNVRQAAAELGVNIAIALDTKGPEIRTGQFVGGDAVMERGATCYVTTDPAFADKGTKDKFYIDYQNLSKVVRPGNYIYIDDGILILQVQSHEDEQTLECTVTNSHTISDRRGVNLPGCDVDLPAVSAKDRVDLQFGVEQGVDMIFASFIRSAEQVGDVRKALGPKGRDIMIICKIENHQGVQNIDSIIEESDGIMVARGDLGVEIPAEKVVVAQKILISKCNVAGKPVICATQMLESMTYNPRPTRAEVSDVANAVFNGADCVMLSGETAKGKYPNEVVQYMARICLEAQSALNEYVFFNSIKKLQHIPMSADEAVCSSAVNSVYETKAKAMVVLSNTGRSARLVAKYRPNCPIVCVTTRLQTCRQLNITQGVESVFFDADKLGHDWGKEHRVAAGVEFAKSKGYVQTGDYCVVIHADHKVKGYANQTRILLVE
# Method in brief: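 Purified LmPYK (E451W mutant, 0.2 nM) was incubated 1 h at room temperature with 0.5 mM PEP and 0.1 mM ADP in 50 mM imidazole pH 7.2, 50 mM KCl, 7 mM MgCl2; ATP formed was read by PKLight luminescence, normalized to DMSO wells.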
# [12] = molecular target: Alpha-galactosidase A (Homo sapiens) (UniProt P06280); assay: Counterscreen for Glucocerebrosidase Inhibitors: qHTS Assay for Human alpha-Galactosidase at pH 4.5 (AID 992); conditions: purified enzyme, fluorogenic substrate; series mostly up to 76.9 µM
# Sequence of Alpha-galactosidase A (Homo sapiens) (P06280 whole entry, looked up): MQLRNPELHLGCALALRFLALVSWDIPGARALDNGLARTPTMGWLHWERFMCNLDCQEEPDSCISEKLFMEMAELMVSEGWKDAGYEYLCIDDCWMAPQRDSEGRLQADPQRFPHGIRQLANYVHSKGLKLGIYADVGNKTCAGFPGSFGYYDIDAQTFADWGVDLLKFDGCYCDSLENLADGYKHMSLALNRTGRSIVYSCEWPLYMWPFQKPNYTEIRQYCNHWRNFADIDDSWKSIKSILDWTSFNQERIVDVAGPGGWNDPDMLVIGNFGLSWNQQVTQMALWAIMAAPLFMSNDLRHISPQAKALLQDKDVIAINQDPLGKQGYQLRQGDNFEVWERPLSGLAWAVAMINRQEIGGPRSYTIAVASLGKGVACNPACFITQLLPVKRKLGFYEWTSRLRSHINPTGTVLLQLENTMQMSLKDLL
# Method in brief: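 Fluorogenic 1536-well qHTS at pH 4.5 (citrate, Tween-20): 2 nM enzyme, 80 uM 4-MU-alpha-galactoside, 20 min room temperature, NaOH/glycine stop. Titration 0.7 nM to 77 uM, data normalized to no-enzyme and full-activity controls, Hill-fitted AC50.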
# [13] = molecular target: alpha-glucosidase (Oryza sativa, rice) (UniProt Q653V4); assay: Counterscreen for Glucocerebrosidase Inhibitors: qHTS Assay for Rice alpha-Glucosidase at pH 5.0 (AID 997); conditions: rice alpha-glucosidase enzyme activity; series mostly up to 76.9 µM
# Method in brief: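 Endpoint fluorogenic assay at pH 5.0: compounds (0.7 nM to 77 uM) titrated against 4 nM rice enzyme and 400 uM 4-MU-alpha-glucoside for 20 min at room temperature; NaOH/glycine stop, read ex 365/em 440 nm, Hill-fitted AC50.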
# [14] = qHTS Assay for Lipid Storage Modulators (AID 1519; calls by dose curve); conditions: Drosophila S3 cells, BODIPY lipid droplet/cell ratio, laser cytometry, cells loaded with oleic acid
# Method in brief: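 Cells seeded at 5,000 per well were treated with compounds over a concentration series and loaded with oleic acid (400 uM, as added). Lipid droplet fluorescence (488 nm excitation, 500-530 nm channel) was read by laser-scanning cytometry and normalized to 20 uM Triacsin C.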
# [15] = molecular target: Ubiquitin carboxyl-terminal hydrolase 1 (Homo sapiens) (UniProt O94782); assay: Inhibitors of USP1/UAF1: Pilot qHTS (AID 504865); conditions: purified USP1/UAF1, Ub-rhodamine cleavage fluorescence; series mostly up to 114 µM;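 further: rhodamine fluorescence freed from ubiquitin-rhodamine substrate followed over time; top concentration of the series differs between compounds; nearly all actives have a fitted effect of over 35% in size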
# Sequence of Ubiquitin carboxyl-terminal hydrolase 1 (Homo sapiens) (O94782 whole entry, looked up): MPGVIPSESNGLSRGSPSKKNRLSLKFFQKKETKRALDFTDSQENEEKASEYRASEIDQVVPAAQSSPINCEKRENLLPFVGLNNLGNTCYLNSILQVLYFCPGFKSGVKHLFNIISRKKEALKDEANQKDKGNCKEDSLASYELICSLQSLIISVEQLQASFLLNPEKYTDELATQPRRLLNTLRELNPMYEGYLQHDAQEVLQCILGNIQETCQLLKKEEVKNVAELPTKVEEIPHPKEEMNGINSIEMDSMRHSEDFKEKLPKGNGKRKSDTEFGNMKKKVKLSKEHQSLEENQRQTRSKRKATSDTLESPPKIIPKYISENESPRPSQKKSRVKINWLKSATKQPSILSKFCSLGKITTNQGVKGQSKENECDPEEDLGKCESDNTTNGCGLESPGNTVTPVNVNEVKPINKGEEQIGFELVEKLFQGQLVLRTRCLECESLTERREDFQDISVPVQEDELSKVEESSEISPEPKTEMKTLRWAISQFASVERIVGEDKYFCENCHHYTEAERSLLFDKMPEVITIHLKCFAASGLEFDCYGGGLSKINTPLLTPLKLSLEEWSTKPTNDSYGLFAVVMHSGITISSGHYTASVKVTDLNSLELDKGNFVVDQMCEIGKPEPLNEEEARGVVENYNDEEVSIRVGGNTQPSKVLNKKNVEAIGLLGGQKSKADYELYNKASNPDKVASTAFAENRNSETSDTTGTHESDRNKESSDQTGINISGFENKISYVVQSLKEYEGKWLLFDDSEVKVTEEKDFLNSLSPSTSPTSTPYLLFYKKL
# Method in brief: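 Enzyme-free wells gave the negative control, while test wells held 1nM USP1/UAF1 preincubated with compound for 15 min at room temperature. Ub-Rho at 150nM final started the reaction, and fluorescence at 480/540 nm was recorded kinetically.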
# [16] = molecular target: DNA dC->dU-editing enzyme APOBEC-3G (Homo sapiens) (UniProt Q9HC16); assay: qHTS for inhibitors of Vif-A3G interactions: Validation (AID 588379); conditions: Vif-A3G protein interaction assay; series mostly up to 46.1 µM
# Sequence of DNA dC->dU-editing enzyme APOBEC-3G (Homo sapiens) (Q9HC16 whole entry, looked up): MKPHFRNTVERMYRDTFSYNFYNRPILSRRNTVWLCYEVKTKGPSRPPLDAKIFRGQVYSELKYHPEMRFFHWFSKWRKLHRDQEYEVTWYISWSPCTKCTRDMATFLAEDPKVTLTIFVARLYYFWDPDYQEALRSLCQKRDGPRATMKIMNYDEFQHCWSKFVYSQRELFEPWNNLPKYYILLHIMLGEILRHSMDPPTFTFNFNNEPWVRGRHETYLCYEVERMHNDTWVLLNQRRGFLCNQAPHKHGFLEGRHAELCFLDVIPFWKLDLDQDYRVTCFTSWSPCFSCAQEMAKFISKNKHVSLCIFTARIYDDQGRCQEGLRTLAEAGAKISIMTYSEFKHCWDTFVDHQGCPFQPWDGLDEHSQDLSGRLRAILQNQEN
# Method in brief: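 Yellow fluorescence (Ex 488, Em 500-530) of Vif-coexpressing HeLa A3G-eYFP cells, scanned by Acumen cytometer, reports blocked A3G degradation. Cells plated at 700/well overnight at 37 deg C before compound addition, then a further overnight compound incubation at 37 deg C.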
# [17] = system: Zika virus NS2B-NS3 protease; assay: Primary screen GU AMC qHTS for Zika virus inhibitors (AID 1347154); conditions: Zika NS2B-NS3 unlinked protease, AMC fluorogenic substrate; series mostly up to 54.1 µM; further: nearly all actives have a fitted effect of over 70% in size
# Method in brief: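 Fluorogenic AMC-substrate cleavage by noncovalent NS2B-NS3 protease complex (25 nM, pH 8.0 Tris buffer with Tween 20) followed for 15 minutes at room temperature (~20% conversion). Percent inhibition from ex340/em450 signal change, fitted by 4-parameter Hill equation.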
# [18] = molecular target: Cytochrome P450 3A4 (Homo sapiens) (UniProt P08684); assay: qHTS Assay for Inhibitors and Substrates of Cytochrome P450 3A4 (AID 884); conditions: recombinant CYP3A4, Luciferin-PPXE luminescence; series mostly up to 57.1 µM; further: nearly all actives have a fitted effect of over 50% in size
# Sequence of Cytochrome P450 3A4 (Homo sapiens) (P08684 whole entry, looked up): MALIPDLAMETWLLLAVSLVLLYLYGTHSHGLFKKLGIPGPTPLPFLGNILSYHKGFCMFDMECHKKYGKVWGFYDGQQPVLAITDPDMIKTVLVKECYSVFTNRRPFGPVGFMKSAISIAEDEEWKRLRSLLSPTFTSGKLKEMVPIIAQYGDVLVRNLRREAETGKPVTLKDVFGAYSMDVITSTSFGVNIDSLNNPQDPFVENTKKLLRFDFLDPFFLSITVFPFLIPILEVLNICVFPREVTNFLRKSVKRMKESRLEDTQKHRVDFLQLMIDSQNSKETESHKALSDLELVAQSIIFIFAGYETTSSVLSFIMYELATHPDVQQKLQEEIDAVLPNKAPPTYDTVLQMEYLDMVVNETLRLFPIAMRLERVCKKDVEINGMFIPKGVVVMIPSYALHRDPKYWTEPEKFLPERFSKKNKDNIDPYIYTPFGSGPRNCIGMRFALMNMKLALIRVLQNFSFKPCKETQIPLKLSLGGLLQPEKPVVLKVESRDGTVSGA
# Method in brief: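 Luminescent readout of luciferin produced by CYP3A4 (20 nM) dealkylation of Luciferin-PPXE, 25 uM (its KM). NADPH-driven reaction ran 60 min at RT after 10 min compound preincubation; data scaled to 57 uM ketoconazole as 100% inhibition.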
# [19] = Primary qHTS for small molecule stabilizers of the endoplasmic reticulum resident proteome: Secreted ER Calcium Modulated Protein (SERCaMP) assay (AID 1508630); conditions: SH-SY5Y GLuc-SERCaMP (Gaussia luciferase released on ER calcium loss) secretion, thapsigargin, luminescence; series mostly up to 38.4 µM
# Method in brief: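 The SH-SY5Y reporter protocol was run at 3 concentrations up to 38.3 uM (primary) or 11 concentrations (follow-up): 16 h compound, 100 nM thapsigargin for 4 h, then extracellular luciferase luminescence.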
# [20] = molecular target: Muscarinic acetylcholine receptor M1 (Rattus norvegicus) (UniProt P08482); assay: qHTS Assay for Antagonists of Acetylcholine Muscarinic M1 Receptor: Kinetic Measurement of Intracellular Calcium Response (AID 943); conditions: M1-expressing cells, kinetic intracellular calcium fluorescence; series mostly up to 35.3 µM; further: potency means the concentration at half of the fitted maximal effect; nearly all actives have a fitted effect of over 75% in size
# Method in brief: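 Quantitative HTS in CHO-M1 (rat receptor) cells: 10 min compound exposure ahead of 100 nM carbachol, Fluo-4 fluorescence followed 4 min, value expressed as peak-to-basal ratio.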
# [21] = molecular target: Pyruvate kinase PKM (Homo sapiens) (UniProt P14618); assay: qHTS Assay for Activators of Human Muscle Pyruvate Kinase (AID 954; active means well fitted curve in the direction sought with a large enough effect, not every such curve was filed as active); conditions: purified human muscle pyruvate kinase, luciferase-coupled luminescence, 1 h; series mostly up to 57.5 µM
# Sequence of Pyruvate kinase PKM (Homo sapiens) (P14618 whole entry, looked up): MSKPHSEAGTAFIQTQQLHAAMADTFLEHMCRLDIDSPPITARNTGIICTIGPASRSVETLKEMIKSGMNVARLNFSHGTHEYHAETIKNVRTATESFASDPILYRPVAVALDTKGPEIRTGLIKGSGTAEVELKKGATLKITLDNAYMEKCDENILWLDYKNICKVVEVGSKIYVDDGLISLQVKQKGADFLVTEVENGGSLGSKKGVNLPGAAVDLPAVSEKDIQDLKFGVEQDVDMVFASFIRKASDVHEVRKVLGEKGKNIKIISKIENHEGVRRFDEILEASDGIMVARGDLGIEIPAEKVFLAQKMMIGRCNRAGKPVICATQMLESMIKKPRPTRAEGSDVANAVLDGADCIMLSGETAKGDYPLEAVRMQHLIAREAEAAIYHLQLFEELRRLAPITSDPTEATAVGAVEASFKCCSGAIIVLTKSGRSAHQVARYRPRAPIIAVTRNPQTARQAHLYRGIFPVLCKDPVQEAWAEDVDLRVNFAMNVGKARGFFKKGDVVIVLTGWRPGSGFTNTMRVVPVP
# Method in brief: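 ATP production by PKM2 detected via luciferase luminescence after 1 h room-temperature reaction (0.1 nM enzyme, PEP at Km 0.5 mM, ADP 0.1 mM, pH 7.2 imidazole buffer). Inhibition scaled to no-enzyme control; activation referenced to 0.3 nM enzyme wells.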
# [22] = measured here: cell count channel max response
# [23] = measured here: lipid channel max response
compound,measurement,setting,value
CC(C)(C)NC[C@H](O)c1ccc(O)c(CO)c1,"activity change, negative = inhibition",[1]; at 17.2 µM (top of the series),-9.06% (inactive)
same,"activity change, negative = inhibition",[1]; at 38 µM (top of the series),-4.2% (inactive) and -6.86% (inactive)
same,"activity, negative = inhibition",[2]; at 17.2 µM (top of the series),16.1% (inactive)
same,"activity, negative = inhibition",[2]; at 38 µM (top of the series),-5.91% (inactive) and -0.604% (inactive)
same,Potency,[3],> 46 µM (inactive) and > 20.6 µM (inactive)
same,Potency,[4],> 46 µM (inactive) and > 20.6 µM (inactive)
same,Potency,[5],inactive
same,Potency,[6],inactive
same,outcome,[7],inactive
same,outcome,[8],inactive
same,Potency,[9],inactive
same,outcome,[10],inactive
same,Potency,[11],inactive
same,outcome,[12],inactive
same,outcome,[13],inactive
same,"activity change, negative = inhibition",[14]; at 25.7 µM (top of the series),-2.46% (inactive)
same,"activity change, negative = inhibition",[14]; at 57.5 µM (top of the series),3.61% (inactive)
same,max response,[14]; [22],-16.6%
same,max response,[14]; [23],-19.3% and -13%
same,Potency,[15],inactive
same,Potency,[16],inactive
same,Potency,[17],inactive
CCNCCCNCCCCNCCCNCC,Potency,[3],> 46 µM (inactive)
same,Potency,[5],inactive
same,Potency,[6],inactive
same,"activity change, negative = inhibition",[14]; at 57.5 µM (top of the series),2.21% (inactive)
same,max response,[14]; [22],15.1%
same,max response,[14]; [23],18.1%
same,Potency,[15],inactive
same,Potency,[16],inactive
same,Potency,[17],inactive
CCN(CC)CCCCC1CCN(CC(=O)N2c3ccccc3C(=O)Nc3cccnc32)CC1,Potency,[18],inactive
same,Potency,[17],inactive
same,Potency,[19],inactive
Cc1ccc(/C(=C/CN2CCCC2)c2ccccn2)cc1,"activity, negative = inhibition",[2]; at 17.2 µM (top of the series),6.54% (inactive)
same,"activity, negative = inhibition",[2]; at 38 µM (top of the series),-0.742% (inactive)
same,Potency,[5],inactive
same,Potency,[6],inactive
same,outcome,[7],inactive
same,Potency,[20],1.26 µM (active)
same,outcome,[21],inactive
same,outcome,[12],inactive
same,outcome,[13],inactive
same,"activity change, negative = inhibition",[14]; at 25.7 µM (top of the series),-1.93% (inactive)
same,"activity change, negative = inhibition",[14]; at 57.5 µM (top of the series),3.43% (inactive)
same,max response,[14]; [22],0.155% and 8.83%
same,max response,[14]; [23],-0.659% and 14%
same,Potency,[15],inactive
same,Potency,[16],inactive
same,Potency,[17],inactive
